Drawing on PubChem BioAssay AID504602 (National Center for Advancing Translational Sciences (NCATS), 2011), this text covers Potency for 30 compounds.

Inconclusive results are not listed. Entries that show only a call come without a potency. The source made the active and inactive calls. The call rests on the fitted dose curve; in most records, active means well fitted curve in the direction sought with a large enough effect; inconclusive means small, poorly fitted or top-dose-only effect, or effect the other way, or another doubt; inactive means no such curve, though single readings can be large or run the other way.

This test is described as follows: Quantitative high throughput screen to test cell viability of anti-malarial compounds targeting the delayed death phenotype. To be noted: HepG2 viability, CellTiter-Glo luminescence, 48 h; series mostly up to 46.1 µM. The source says:
The biochemical processes that make this organelle essential for erythrocytic stage parasites are not well understood. However, antibiotics, such as azithromycin and tetracycline, which target the apicoplast translational machinery, have a potent antimalarial effect. […] We have developed a cell-based assay that measures parasite growth based on the expression of an integrated copy of a firefly luciferase reporter. To detect small molecules that cause this 'delayed death' phenotype, erythrocytes infected with the luciferase-expressing parasites were incubated with compounds for either one or two generations, corresponding to 48 and 96 hours, respectively. Compounds that inhibit parasite growth in the second generation, but not the first, should be enriched in antimalarials that target the apicoplast. Growth inhibition is detected by a decrease in luciferase activity. The goal of this counterscreen is to measure the cytoxoxicity (against HepG2 cell line) of a set of anti-malarial compounds that target the delayed death pheonotype as identified by the qHTS assay that inhibit the development of the apicoplast in the malarial parasite Plasmodium falciparum. NIH Molecular Libraries Probe Production Network [MLPCN] NIH Chemical Genomics Center [NCGC] MLPCN Grant: R21 NS059500 Assay Provider: David Fidock and Eric Ekland, Columbia University
Cells were plated at a density of 2000 cells/well/5uL in 1536 well white tissue culture plate with culture medium. Triplicate plates were prepared. Plates were incubated at 37C, 5% CO2 for 5 hours and then 23nL of compounds and positive control were transferred to the assay plates. Tetraoctylammonium bromide was added as a positive control. Plates were then incubated at 37C, 5% CO2 for 48 hours. 5 uL of CellTitler-Glo buffer was added to each well and then incubated for 30 min at room temperature. Luminescence was measured using ViewLux (1 second, slow, 2X).
(In general: ATP-based viability assays read luminescence as a measure of living cells.)
For the compound `Cc1noc(C)c1NC(=O)Nc1ccc2c(c1)C(=O)N(C(C)C)C[C@@H](C)[C@H](CN(C)S(=O)(=O)c1ccc(F)cc1)OCCCC[C@H](C)O2`, the Potency result is “inactive”.

Consider `COCCOC(=O)N(C)C[C@@H]1OCCCC[C@H](C)Oc2ccc(NC(=O)Nc3ccccc3)cc2C(=O)N([C@@H](C)CO)C[C@H]1C`, for which the Potency result was “inactive”.

On to `C[C@@H]1CN([C@@H](C)CO[Si](C)(C)C(C)(C)C)C(=O)c2cc(NC(=O)Nc3ccccc3)ccc2O[C@@H](C)CCCCO[C@H]1CN(C)S(=O)(=O)c1ccc(F)cc1`, for which the Potency entry was “inactive”.

On to `C[C@@H]1CN([C@@H](C)CO)C(=O)c2cc(NC(=O)Nc3ccccc3)ccc2O[C@@H](C)C/C=C\CO[C@H]1CN(C)S(=O)(=O)c1ccc(F)cc1`, for which the Potency entry is “inactive”.

For `C=CCOC(=O)N(C)C[C@H]1OCCCC[C@H](C)Oc2ccc(NC(=O)Nc3ccccc3)cc2C(=O)N([C@@H](C)CO[Si](C)(C)C(C)(C)C)C[C@H]1C`, the Potency entry was “inactive”.

`C[C@@H]1CN([C@@H](C)CO)C(=O)c2cc(NC(=O)Nc3ccccc3)ccc2O[C@@H](C)CCCCO[C@H]1CN(C)C(=O)OC(C)(C)C`: the Potency entry is “inactive”.

With `C[C@@H]1CN(CCO[Si](C)(C)C(C)(C)C)C(=O)c2cc(NC(=O)Nc3ccccc3)ccc2O[C@@H](C)CCCCO[C@H]1CN(C)S(=O)(=O)c1ccc(F)cc1`, the Potency result is “inactive”.

Turning to `C[C@@H]1CN(CCO)C(=O)c2cc(NC(=O)Nc3ccccc3)ccc2O[C@@H](C)CCCCO[C@H]1CN(C)S(=O)(=O)c1ccc(F)cc1`, the Potency entry is “inactive”.

In the case of `C[C@@H]1CN([C@@H](C)COC(=O)c2ccccc2)C(=O)c2cc(NC(=O)Nc3ccccc3)ccc2O[C@@H](C)CCCCO[C@H]1CN(C)S(=O)(=O)c1ccc(F)cc1`, the Potency entry was “inactive”.

With `C=CCOC(=O)N(C)C[C@@H]1OCCCC[C@H](C)Oc2ccc(NC(=O)Nc3ccccc3)cc2C(=O)N([C@@H](C)CO)C[C@H]1C`, the Potency entry was “inactive”.

For `C[C@@H]1CN([C@@H](C)CO)C(=O)c2cc(NC(=O)Nc3ccccc3)ccc2O[C@@H](C)C/C=C/CO[C@H]1CN(C)S(=O)(=O)c1ccc(F)cc1`, the Potency result is “inactive”.

As to `CC(C)NC(=O)Nc1ccc2c(c1)C(=O)N([C@@H](C)CO)C[C@@H](C)[C@H](CN(C)S(=O)(=O)c1ccc(F)cc1)OCCCC[C@H](C)O2`, the Potency entry is “inactive”.

On to `C[C@@H]1CN([C@H](C)CO[Si](C)(C)C(C)(C)C)C(=O)c2cc(NC(=O)Nc3ccccc3)ccc2O[C@@H](C)CCCCO[C@H]1CN(C)S(=O)(=O)c1ccc(F)cc1`, for which the Potency entry was “inactive”.

For the compound `C[C@@H]1CN([C@@H](C)CO)C(=O)c2cc(Nc3nc4ccccc4o3)ccc2O[C@@H](C)CCCCO[C@H]1CN(C)S(=O)(=O)c1ccc(F)cc1`, the Potency entry is “inactive”.

Take `C[C@@H]1CN([C@@H](C)CO)C(=O)c2cc(NC(=O)Nc3ccccc3)ccc2O[C@@H](C)CCCCO[C@H]1CN(C)S(=O)(=O)c1cccc(F)c1`: the Potency result was “inactive”.

Take `C[C@@H]1CN([C@@H](C)COC(C)(C)C)C(=O)c2cc(NC(=O)Nc3ccccc3)ccc2O[C@@H](C)CCCCO[C@H]1CN(C)S(=O)(=O)c1ccc(F)cc1`: the Potency result was “inactive”.

Consider `Cc1noc(C)c1NC(=O)Nc1ccc2c(c1)C(=O)N([C@@H](C)CO)C[C@@H](C)[C@H](CN(C)S(=O)(=O)c1ccc(F)cc1)OCCCC[C@H](C)O2`, for which the Potency result was “inactive”.

Take `COc1ccc(COCCN2C[C@@H](C)[C@H](CN(C)S(=O)(=O)c3ccc(F)cc3)OCCCC[C@H](C)Oc3ccc(NC(=O)Nc4ccccc4)cc3C2=O)cc1`: the Potency result is “inactive”.

In the case of `C=CCOC(=O)N(C)C[C@@H]1OCCCC[C@H](C)Oc2ccc(NC(=O)Nc3ccccc3)cc2C(=O)N([C@H](C)COC(=O)c2ccccc2)C[C@H]1C`, the Potency entry was “inactive”.

`C[C@@H]1CN([C@@H](C)COC(=O)c2ccccc2)C(=O)c2cc(NC(=O)Nc3ccccc3)ccc2O[C@@H](C)CCCCO[C@H]1CN(C)C(=O)OC(C)(C)C`: the Potency result is “inactive”.

Turning to `C[C@@H]1CN([C@@H](C)CO)C(=O)c2cc(N)ccc2O[C@@H](C)CCCCO[C@H]1CN(C)S(=O)(=O)c1ccc(F)cc1`, the Potency entry was “inactive”.

In the case of `COCOC[C@H](C)N1C[C@@H](C)[C@H](CN(C)S(=O)(=O)c2ccc(F)cc2)OCCCC[C@H](C)Oc2ccc(NC(=O)Nc3ccccc3)cc2C1=O`, the Potency is 7.91 µM (active).

For the compound `C[C@@H]1CN([C@@H](C)CO)C(=O)c2cc(NC(=O)Nc3ccccc3)ccc2O[C@@H](C)CCCCO[C@H]1CN(C)S(=O)(=O)c1ccc(C(F)(F)F)cc1`, the Potency entry is “inactive”.

With `C[C@@H]1CN([C@@H](C)CN=[N+]=[N-])C(=O)c2cc(NC(=O)Nc3ccccc3)ccc2O[C@@H](C)CCCCO[C@H]1CN(C)S(=O)(=O)c1ccc(F)cc1`, the Potency entry is “inactive”.

`C[C@@H]1CN([C@@H](C)CO)C(=O)c2cc(NC(=O)Nc3ccccc3)ccc2O[C@@H](C)CCCCO[C@H]1CN(C)S(=O)(=O)c1ccccc1F`: the Potency entry is “inactive”.

As to `COc1ccc(COC[C@H](C)N2C[C@@H](C)[C@H](CN(C)S(=O)(=O)c3ccc(F)cc3)OCCCC[C@H](C)Oc3ccc(NC(=O)Nc4ccccc4)cc3C2=O)cc1`, the Potency result is “inactive”.

Consider `C[C@@H]1CN([C@@H](C)COC(=O)C(C)(C)C)C(=O)c2cc(NC(=O)Nc3ccccc3)ccc2O[C@@H](C)CCCCO[C@H]1CN(C)S(=O)(=O)c1ccc(F)cc1`, for which the Potency entry is “inactive”.

In the case of `C[C@@H]1CN(C)C(=O)c2cc(NC(=O)Nc3ccccc3)ccc2O[C@@H](C)CCCCO[C@@H]1CN(C)S(=O)(=O)c1ccc(F)cc1`, the Potency result is “inactive”.

On to `C[C@@H]1CN([C@@H](C)CO)C(=O)c2cc(NC(=O)Nc3ccccc3)ccc2O[C@@H](C)CCCCO[C@H]1CN(C)S(=O)(=O)c1cccnc1`, for which the Potency result was “inactive”.

In the case of `C[C@@H]1CN([C@@H](C)CO)C(=O)c2cc(NC(=O)Nc3ccccc3)ccc2O[C@@H](C)CCCCO[C@H]1CN(C)Cc1ccc(C(F)(F)F)cc1`, the Potency entry is “inactive”.
